Test results from ChEMBL document CHEMBL3988442, “University of Dundee, Small-Polar-MMV Screening Library” (2021).
Screen size: about 48,000 compounds; about 13,000 (27%) showed an effect of 50% or more. The list shows a part of the results.

Test system: Wolbachia pipientis
Assay: Anti-Wolbachia Cell-Based Screen
Type: functional
Parameters: scale not given: in the data most compounds retested in dose-response had high values
Conditions: 5 µM

Compound | Percent Effect [%]
CC(Cn1ccnc1)NC(=O)N(C)Cc1ccco1 (stereo not drawn) | 7.542
O=C(CN1CCOc2ccc(Cl)cc21)NCCCn1cccn1 | -8.926
Cc1nn(C)c(C)c1C(=O)N1CCN(C(=O)CC2CCCCC2)CC1 | -14.94
CN1CCN(c2cc(CNCc3cccc4c3OCO4)ccn2)CC1 | 11.73
COCCCN1CCC(NC2CSCCc3ccccc32)CC1 (stereo not drawn) | 3.161
Cc1csc2c(=O)n3c(nc12)CCN(C(=O)c1cccnc1)CC3 | -6.131
Cc1noc(-c2cccnc2N2CCN(c3cnn(C)c3)CC2)n1 | -14.91
O=C(Cc1csc(N2CCNC2=O)n1)NCC1(c2ccccc2)CC1 | 8.123
Cc1c(NCc2cccnc2)cccc1C(=O)N1CCC(N(C)C)C1 (stereo not drawn) | 115.4
COc1ccc(S(=O)(=O)NCC(c2cccn2C)N(C)C)c(C)c1 (stereo not drawn) | 5.566
Cc1nc(C)n(CC2CCCCN2CCCC#N)n1 (stereo not drawn) | 3.604
CCn1c(N)nc2cc(C(=O)N3CCCN(C)CC3)cnc21 | -5.515
NS(=O)(=O)NCc1cc(-c2ccco2)n(CC(F)(F)F)n1 | 112.6
Cc1[nH]ccc1C(=O)N1CCC(c2nnc(Cn3ccnc3)n2C)CC1 | 6.251
CN(Cc1ccon1)C(=O)C1CC(=O)N(Cc2ccncc2)C1 (stereo not drawn) | 7.553
CCS(=O)(=O)c1ccc(N2CCC(NC(=O)NC(C)CO)CC2)cc1 (stereo not drawn) | 0.3155
CCN(c1ccc(C(=O)N2CCCC(C)C2)cc1)S(=O)(=O)CC (stereo not drawn) | -3.775
Cc1nnc(SC2CCN(c3sccc3C#N)C2=O)[nH]1 (stereo not drawn) | 106.7
CC(=O)N(Cc1noc(C)n1)C1CCN(Cc2ccncc2Cl)C1 (stereo not drawn) | 6.525
CCNC(=O)[C@@H]1C[C@@H](NC(=O)c2cc(C)on2)CN1Cc1ccccn1 | 121.6
CC(C)c1cccc(-n2cc(O)c(C(=O)NCCC(=O)N(C)C)n2)c1 | -3.512
CN1CCCC1CCNC(=O)Nc1ccccc1 (stereo not drawn) | 124.8
N#Cc1cn(C2CC2)c(=O)n(Cc2noc(-c3ccsc3)n2)c1=O | -8.2
Cc1cccc(-c2nc(C)nn2CC(=O)NC(C)C)c1 | 108.3
CCNC(=O)[C@@H]1CCCN1[C@@H](C(=O)NC)c1ccccc1OC.Cl | 2.638
CN(C)CCN(C)S(=O)(=O)Cc1ccc(Br)cc1 | -1.249
COCc1csc(NC(=O)NCc2ccccn2)n1 | 11.42

Compound | Percent Effect [%]
Cc1nc([C@@H]2C[C@@H]3CCN(C(=O)c4occc4C)C[C@H]3O2)no1 | -8.664
CC(NC(=O)c1cccc[n+]1[O-])c1ccc2c(c1)CCC(=O)N2 (stereo not drawn) | -1.39
CC(C)[C@H]1COC(=O)N1CC(=O)N1CCN(C(=O)c2ccco2)CC1 | 1.132
O=C(COC1CCCCC1)Nc1ccn(Cc2ccccn2)n1 | -1.457
O=C(CCCNC(=O)Nc1ccc(F)cc1)Nc1cn[nH]c1 | -3.689
O=C(c1cccnc1)N1C[C@@H]2CC[C@H](C1)N(Cc1cccc(Cl)c1F)C2 | -33.46
O=C(Cc1ccsc1)N1C[C@H]2CCC[C@@]2(COCc2ccccn2)C1 | 101.3
CC(C)N1CCc2[nH]nc(C(=O)N3CCCC3C)c2C1 (stereo not drawn) | -13.09
Cl.Cn1cnc2c(-c3ccccc3)nc(C3CCNCC3)cc21 | -35.46
Nc1cc(C(=O)NCC2CCN(Cc3ccncc3F)C2)ccn1 (stereo not drawn) | -104.6
CCCn1nc2c(cc1=O)CN(Cc1cc(C)no1)CC2 | 7.336
CC(=O)NC[C@H]1COCc2nc3cc(S(C)(=O)=O)ccc3n21 | -22.59
COCC(c1ccccn1)N(C)C(=O)c1cc(-c2cccn2C)n[nH]1 (stereo not drawn) | -5.051
CN1CCN(Cc2ccccc2Cl)CC12CCC(=O)N(CC1CC1)CC2 (stereo not drawn) | 19.23
CCN1C(=O)CC[C@]12CC[C@@H](NC(=O)NCc1cccnc1)CC2.O=C(O)C(F)(F)F | 126.1
CCc1nnsc1C(=O)N1CCCN(Cc2ccc(F)cc2)CC1 | 12.06
COCCOC(=O)N1CC2=CC(C)(C)COc3ccc(OC)c(c32)C1 | 110
O=C(NCCN1CCOCC1)c1cc(-c2ccc(Cl)s2)[nH]n1 | 11.57
Cc1noc(C2CCC3(CCN(C(=O)C4CCOCC4)CC3)O2)n1 (stereo not drawn) | 108.6
Cc1cccc(-c2nc(CN3CCc4cnc(C)nc4C3)no2)c1 | 0.7919
CN(Cc1ccco1)C[C@H]1OC[C@@H]2CCN(Cc3nccs3)C[C@@H]21 | -15.41
CCc1ncc(C(=O)N2CCN(Cc3ncccc3C)CC2)cn1 | 86.86
Cc1nn(CCC#N)c(C)c1[C@@H]1C=C[C@@H](NCc2cccc(Cl)c2)C1 | -10.09
CC(C)C1CN(C(=O)c2cc(C3CC3)n[nH]2)CCC(=O)N1CC1CC1 (stereo not drawn) | 29.09
Cc1nc(CO[C@@H]2CN(Cc3cnn(C)c3)[C@@H]3COC[C@@H]32)cs1.O=C(O)C(F)(F)F | -7.827
CN(CCc1cnn(C)c1)C(=O)C(c1ccccc1F)N(C)C (stereo not drawn) | -8.573
